Assay outcomes deposited in PubChem BioAssay by National Center for Advancing Translational Sciences (NCATS).
A selection: hits, their analogues and other compounds. The true share with any hit is near 1.4%.
p53 reactivator – restores transcriptional activity of mutant p53. H1299 p53-A138V BP100-luciferase reporter, luminescence, 24 h. Potency, µM (doses to about 92.2 µM), inactives show at the highest dose activity change, positive = activation, most hits filed as activators. actives 0.063% (n = 320,000). AID 504706; note: potency is the fitted concentration of half-maximal effect; % of control where 0% means no effect; nearly all actives have a fitted effect of over 45% in size
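H1299 (p53-null), stable ts p53-A138V + BP100-Luc; 1000 cells/well, Opti-MEM/10% FBS; cpd 4 pt, 1:5; 24 h, 37 deg C, 5% CO2; detection reagent 10 min RT; luminescence.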
ALOX12 inh – inhibitors of human 12S-lipoxygenase ALOX12; purified 12hLO, xylenol orange hydroperoxide absorbance; Potency, µM (series often up to 108 µM), for inactives: at the top dose activity change, negative = inhibition, hits mostly inhibitors; actives 1.1% (n = 580,000); AID 1671190; note: potency is the fitted concentration of half-maximal effect; % is set by controls: 0 for no effect and ±100 for the full control effect
Target sequence (P18054 whole entry, looked up): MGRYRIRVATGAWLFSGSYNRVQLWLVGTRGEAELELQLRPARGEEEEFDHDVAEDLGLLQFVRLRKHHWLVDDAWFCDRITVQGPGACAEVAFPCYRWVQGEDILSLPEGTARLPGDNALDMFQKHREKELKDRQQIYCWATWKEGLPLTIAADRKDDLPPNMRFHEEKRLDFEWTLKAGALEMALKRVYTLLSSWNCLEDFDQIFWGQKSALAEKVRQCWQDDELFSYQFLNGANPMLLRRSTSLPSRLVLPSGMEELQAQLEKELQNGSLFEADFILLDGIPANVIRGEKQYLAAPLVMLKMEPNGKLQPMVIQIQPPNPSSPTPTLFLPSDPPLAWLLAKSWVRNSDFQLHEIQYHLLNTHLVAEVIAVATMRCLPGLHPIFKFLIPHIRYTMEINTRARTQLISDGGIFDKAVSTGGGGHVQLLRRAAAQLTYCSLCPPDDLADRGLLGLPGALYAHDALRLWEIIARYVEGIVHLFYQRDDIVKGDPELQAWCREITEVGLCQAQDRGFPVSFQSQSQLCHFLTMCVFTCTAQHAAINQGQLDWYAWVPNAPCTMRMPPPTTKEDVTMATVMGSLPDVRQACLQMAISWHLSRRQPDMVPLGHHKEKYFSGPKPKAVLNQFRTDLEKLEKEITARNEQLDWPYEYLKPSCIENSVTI
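Purified human 12hLO (150 nM final) in 25 mM Hepes, 0.01% Triton X-100, pH 7.0 was preincubated 15 min at room temperature with compound. Then 40 uM arachidonic acid was added, 30 min. Hydroperoxide was read by Fe-XO absorbance ratio 573/405 nm.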
PINK1 expr mod – modulators of PINK1 expression; Potency, µM (doses to about 76.6 µM), for inactives: top-dose activation (PINK1 increase), hits mostly activators; PINK1 immunofluorescence, high-content cytometry, 24 h; actives 0.2% (n = 410,000); active = well fitted activation curve with a large enough effect; inconclusive = small, poorly fitted or top-dose-only effect; cell line not stated here; note: potency is the fitted concentration of half-maximal effect; % of control where 0% means no effect; nearly all actives have a fitted effect of over 65% in size
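Decision-based qHTS: stable cells, 24 h exposure to five compound concentrations, CCCP as control. Fixed cells stained for PINK1 plus nuclear, mitochondrial and cell markers, cytometer read.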
CCT chaperon mod – cytosolic chaperonin activity modulation; AID 651819; purified chaperonin ATPase assay, HTRF ADP detection, 30 min; activity change, % (concentration not given with the values), hits read low; actives 0.3% (n = 360,000); in the data active = activity change below about -30%; note: % is set by controls: 0 for no effect and ±100 for the full control effect
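Enzyme 40 or 20 nM (batch-dependent) in Tris pH 7.4/KCl/MgCl2/DTT; cpd 76 uM single point; ATP 10 uM; 30 min 37 °C; Transcreener ADP HTRF detection, 30 min RT; ratio 665/615.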
MmCpn inh – inhibitors of Methanococcus maripaludis chaperonin TRiC (MmCpn) | Potency, µM (series often up to 76.9 µM), for the others: top-dose activity, negative = inhibition, actives largely listed as inhibitors | actives 0.031% (n = 330,000) | purified Mm-Cpn ATPase, ADP Transcreener TR-FRET; note: potency is the fitted concentration of half-maximal effect; % is set by controls: 0 for no effect and ±100 for the full control effect; nearly all actives have a fitted effect of over 80% in size
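TR-FRET (320 nm excitation; 590 and 665 nm emission) reports ADP made from 10 uM ATP by 25 nM enzyme; compounds were preincubated 10 min, reaction run 30 min, both at 37°C.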
S-ASM inh – human S-ASM enzyme inhibition; P17405; placental ASM, HMU-PC fluorogenic substrate, 60 min; Potency, µM (titrated, usually from 57.5 µM), without a hit: top-dose activity change, negative = inhibition, hits mostly inhibitors; actives 0.006% (n = 340,000); note: potency is the fitted concentration of half-maximal effect
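qHTS format. ASM enzyme prepared from human placenta hydrolyses the fluorogenic substrate HMU-PC0 (9 uM final) over 60 min at 37 °C after a 10 min compound preincubation.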
The depositor's hits bear a star; ? = inconclusive; · = no result shown; [ ] = remark or other dose. Unless noted, calls come from the whole dose curve; as a rule, active = well fitted curve in the direction sought with a large enough effect; inconclusive = small, poorly fitted or top-dose-only effect, or another doubt; inactive = no such curve, though single readings can be large; an effect the other way counts as inactive or inconclusive.

SMILES | p53 reactivator | ALOX12 inh | PINK1 expr mod | CCT chaperon mod | MmCpn inh | S-ASM inh
Cc1ccc(C(=O)O)cc1NC(=O)C1=CSCCO1 | 1% | -17% | -1% | -63* | -1% | 2%
CCN1CCN(c2nc3ccccc3nc2C(C#N)S(=O)(=O)c2ccc(Cl)cc2)CC1 (configuration not stated) | · | 45µM* | · | · | · | ·
CCN1CCN(c2nc3ccccc3nc2C(C#N)S(=O)(=O)c2ccc(OC)cc2)CC1 (configuration not stated) | · | 18µM* | · | · | · | ·
COc1ccc(-c2cc(-c3ccc4cn[nH]c4c3)cn3cncc23)cc1 | · | 8.9µM* | · | · | · | ·
Cc1ccc(C)c(N2CCN(S(=O)(=O)c3ccc(-c4cnc(C)o4)cc3)CC2)c1 | · | 24% | · | · | · | ·
COc1ccc(C2CC(c3ccccc3)=NN2C(=S)Nc2ccccc2)cc1 (configuration not stated) | 7% | -13% | 1% | -9 | 50µM* | 2%
CC(C)NC(=O)N[C@H]1C[C@@H](c2nc(-c3ccc4c(c3)OCO4)no2)N(C)C1 | · | 22µM* | · | · | · | ·
COc1ccc(CCC(=O)NC2CC(=O)N(c3cccc(F)c3)C2)cc1 (configuration not stated) | · | -2% | 0% | · | · | ·
COC(=O)c1ccc(C)c(NC(=O)c2cc(=O)c3cc(C)ccc3o2)c1 | · | -1% | · | · | · | ·
CN1/C(=C\C(=S)NC(=O)c2ccccc2Cl)C(C)(C)c2ccccc21 | 0% | 25µM* | 7% | -2 | ? | -13%
Cc1ccccc1C(=O)N1CCC(C(=O)Nc2ccc(S(=O)(=O)N3CCCCC3)cc2)CC1 | -38% | 45µM* | 2% | -2 | -3% | 0%
COC(=O)c1sc2ccccc2c1C(=O)OC | -19% | 4% | -1%[38.3 µM] | -3 | -9% | -1%
O=C(CCC(=O)c1cccs1)NCCC(=O)Nc1ccc(F)c(Cl)c1 | · | 50µM* | · | · | · | ·
C=CCOc1c(Br)cc(/C=C2/C(=O)ON=C2C)cc1OC | 4% | 16µM* | 9% | -1 | -1% | 0%
C#Cc1ccc([C@H]2C=C(C(=O)NCc3nc4ccccc4[nH]3)O[C@@H](OCc3ccc(CO)cc3)C2)cc1 | · | -17% | 1% | -1 | · | -2%
CCN1C(=O)N[C@@H](c2cccc(F)c2)C(C(=O)OC)=C1C | · | -8% | 0% | -40* | · | -1%
CN(Cc1ccccc1)Cc1nc2c(c(=O)n(C)c(=O)n2C)n1CC(N)=O | · | -30% | · | · | · | ·
N#Cc1ccc(/C=C/C(=O)N2CCC(c3nc4ccccc4o3)CC2)cc1 | · | 25% | · | · | · | ·
O=C1C=C(Nc2ccc(Cl)cc2)C(=O)N1c1ccc(Cl)cc1 | 0% | -13% | 35µM* | 2 | 1% | 0%
CCC(=O)Oc1c(Sc2ccc(Cl)cc2)c(C)nn1-c1ccccc1 | · | 16µM* | 2% | · | · | ·
Nc1c(Br)cc2oc(-c3cccc4ccccc34)nc2c1Br | · | -10% | · | · | · | ·
Clc1cccc(Cc2c(-c3ccco3)nc3ccc(Cl)cn23)c1 | · | 22µM* | -1% | 1 | · | ·
O=C(N/N=C1/CC2C=CCC12)c1ccc(Cl)cc1 (configuration not stated) | · | 4% | · | · | · | ·
O=C(NN1C(=O)c2cc(Br)ccc2NC1c1ccccc1Cl)c1ccncc1 (configuration not stated) | 1% | -20% | -2% | 2 | -1% | 1%
CS(=O)(=O)NNc1ccc(S(N)(=O)=O)cc1[N+](=O)[O-] | · | -33% | · | · | · | ·
O=C(COc1ccccc1)N1CCC2(CC1)NC(=O)N(c1ccccc1Cl)N2 | · | -94% | · | · | · | ·
CCc1ccc(-n2cc(-c3ccc([N+](=O)[O-])cc3)[nH]c2=S)cc1 | ? | -20% | 6% | -1 | -3% | 0%
CCOc1ccc(Cn2c(=O)c3sccc3n(CC(=O)NCc3ccc4c(c3)OCO4)c2=O)cc1 | · | -3% | · | · | · | ·
Cc1ccc(-c2cc(Nc3ccccc3C(F)(F)F)nc(C)n2)cc1 | · | 16µM* | · | · | · | ·
COc1cc(OC)c(N(C)S(=O)(=O)c2cccc(C(=O)NCc3cccs3)c2)cc1Cl | · | 10µM* | 3% | 1 | · | ·
